Tested on: Vero E6 infected with SARS-CoV-2
Assay: inhibition of SARS-CoV-2 cytopathic effect; higher = more antiviral protection, active = above 15
Conditions: 48 h

Measured: inhibition of SARS-CoV-2 cytopathic effect

FC(F)c1nc2ccccc2n1-c1nc(N2CCOCC2)nc(N2CCOCC2)n1
inactive: 1 nM -2.17% | 8.33 nM -0.7% | 100 nM 0.03% | 833.33 nM -2.96% | 10000 nM -6.67%

CCN(CC)CCNC(=O)COc1ccc(OC)cc1 [mefexamide]
inactive: 1 nM 1.84% | 8.33 nM 2.71% | 100 nM -0.86% | 833.33 nM -0.89% | 10000 nM -2.3%

COc1ccccc1C(=O)Nc1cccc(NC(=O)c2cccc(C)c2)c1
inactive: 1 nM 1.89% | 8.33 nM 2.12% | 100 nM 2.82% | 833.33 nM 0.39% | 10000 nM 1.77%

N#C[C@@H]1C[C@@H]2C[C@@H]2N1C(=O)[C@@H](N)C12CC3CC(CC(O)(C3)C1)C2
inactive: 1 nM -1.01% | 8.33 nM -0.66% | 100 nM 0.62% | 833.33 nM 0.34% | 10000 nM 2.08%

CC1(C)O[C@@H]2[C@@H](CO[C@@]3(COS(N)(=O)=O)OC(C)(C)O[C@@H]23)O1 [topiramate]
inactive: 1 nM -1.19% | 8.33 nM 1.71% | 100 nM -2.21% | 833.33 nM 0.74% | 10000 nM -0.18%

CN(C)CCc1c[nH]c2ccc(Cn3cncn3)cc12 [rizatriptan]
inactive: 1 nM -0.4% | 8.33 nM 0.07% | 100 nM -1.66% | 833.33 nM -0.7% | 10000 nM -1.6%

NS(=O)(=O)c1ccc(C(=O)O)cc1 [carzenide]
inactive: 1 nM -1.83% | 8.33 nM -0.09% | 100 nM 0.05% | 833.33 nM 2.39% | 10000 nM -0.52%

CC(C)C[C@H](NC(=O)[C@H](Cc1ccccc1)NC(=O)c1cnccn1)B(O)O [bortezomib]
active: 100 nM 32.8% | 833.33 nM 27.1%
inactive: 1 nM 1.7% | 8.33 nM 11% | 10000 nM 12.7%

O=c1c(-n2ccnn2)c[nH]n1-c1cc(N2CCOCC2)ncn1 [molidustat]
inactive: 1 nM 1.15% | 8.33 nM -0.02% | 100 nM -0.4% | 833.33 nM 3.64% | 10000 nM 2.32%

O=S(=O)(c1ccccc1)c1cnc2c(N3CCNCC3)cccc2c1
inactive: 1 nM -2.8% | 8.33 nM -0.02% | 100 nM -3.01% | 833.33 nM 0.98% | 10000 nM 1.43%

NCCCC[C@@H]1NC(=O)[C@@H](Cc2c[nH]c3ccccc23)NC(=O)[C@H](c2ccccc2)NC(=O)[C@@H]2C[C@@H](OC(=O)NCCN)CN2C(=O)[C@H](Cc2ccccc2)NC(=O)[C@H](Cc2ccc(OCc3ccccc3)cc2)NC1=O [pasireotide]
inactive: 1 nM -6.41% | 8.33 nM -8.12% | 100 nM -5.04% | 833.33 nM -4.91% | 10000 nM -5.41%

COc1cccc(OCCCN)c1-c1cc(Nc2cnc(C#N)cn2)n[nH]1
inactive: 1 nM -0.1% | 8.33 nM 0.79% | 100 nM -1.17% | 833.33 nM -4.06% | 10000 nM -3.92%

COc1ccc(NC(=O)c2ccc(C(=N)N(C)C)cc2)c(C(=O)Nc2ccc(Cl)cn2)c1 [betrixaban]
inactive: 1 nM -1.01% | 8.33 nM 0.96% | 100 nM -0.6% | 833.33 nM 1.17% | 10000 nM -3.48%

O=C(O)[C@H](O)[C@@H](O)[C@H](O[C@@H]1O[C@H](CO)[C@H](O)[C@H](O)[C@H]1O)[C@H](O)CO [maltobionic-acid]
inactive: 1 nM -0.69% | 8.33 nM -2.72% | 100 nM -1.55% | 833.33 nM -3.61% | 10000 nM -1.2%

CC[N+](CC)(CC(=O)Nc1c(C)cccc1C)Cc1ccccc1 [denatonium-benzoate]
inactive: 1 nM -0.9% | 8.33 nM -3.36% | 100 nM -2.46% | 833.33 nM -1.56% | 10000 nM -0.4%

COc1cccc(N(C)C(=S)Oc2ccc3c(c2)CCCC3)n1 [liranaftate]
inactive: 1 nM -2.95% | 8.33 nM 1.62% | 100 nM 0.18% | 833.33 nM -0.32% | 10000 nM 1.9%

CS(=O)(=O)c1ccc([C@@H](O)[C@@H](CO)NC(=O)C(Cl)Cl)cc1 [thiamphenicol]
inactive: 1 nM -1.6% | 8.33 nM -2.5% | 100 nM -3.22% | 833.33 nM -3.59% | 10000 nM -2.23%

OC[C@H]1O[C@@H](Oc2ccc(O)cc2)[C@H](O)[C@@H](O)[C@@H]1O [arbutin]
inactive: 1 nM -0.81% | 8.33 nM 0.67% | 100 nM 0.6% | 833.33 nM -2.34% | 10000 nM 0.83%

CN1CC[C@@H](NC(=O)Nc2ccc(C#N)cc2)C[C@@H]1c1nc2ccccc2[nH]1 [glasdegib]
inactive: 1 nM 2.8% | 8.33 nM 1.32% | 100 nM 1.05% | 833.33 nM -0.41% | 10000 nM 1.71%

CCCC[C@H](NC(=O)[C@@H]1[C@@H]2[C@H](CN1C(=O)[C@@H](NC(=O)NC1(CS(=O)(=O)C(C)(C)C)CCCCC1)C(C)(C)C)C2(C)C)C(=O)C(=O)NC1CC1 [narlaprevir]
inactive: 1 nM 0.96% | 8.33 nM 1.32% | 100 nM 0.06% | 833.33 nM 3.2% | 10000 nM 0.24%

Reference: the supplement of paper PMC13380429
